# Active and inactive are the calls of the source.
# Columns and labels:
# [1] = small molecules captured by biotinylated probe aFSTL3 – biochemical, small-molecule microarray, fluorescence 635/667, stem cell growth factor project, primary screen (AID 1064); conditions: higher = more signal;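 note: measures binding of the biotinylated anti-FSTL3 antibody to printed compounds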
# [2] = binders from COS7 lysate, DM2A8 probe, primary screen, torsin A project, cell lysate, small-molecule microarray, fluorescence 635/667 (AID 1065); conditions: higher = more signal, COS7 lysate expressing mutant human TOR1A
# [3] = small molecules captured by biotinylated probe aFGF2 – biochemical, small-molecule microarray, fluorescence 635/667, stem cell growth factor project, primary screen (AID 1067); conditions: higher = more signal;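 note: measures binding of biotinylated aFGF2 protein to printed compounds on slides; z-score merges feature fluorescence and signal-to-noise across triplicate slides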
# [4] = small molecules captured by biotinylated probe aFGF10 – biochemical, small-molecule microarray, fluorescence 635/667, stem cell growth factor project, primary screen (AID 1071); conditions: higher = more signal;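 note: score merges 667 nm spot intensity and signal to noise from triplicate slides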
# [5] = molecular target: Neurogenic locus notch homolog protein 2 (Homo sapiens) (UniProt Q04721); assay: small molecules binding Notch2 protein – biochemical, small-molecule microarray, 635 nm fluorescence, stem cell growth factors, primary screen (AID 1073); conditions: higher = more signal
# [6] = molecular target: Pro-neuregulin-1, membrane-bound isoform (Homo sapiens) (UniProt Q02297); assay: small molecules binding neuregulin-1 protein – biochemical, small-molecule microarray, fluorescence 635/667, psychiatric disease protein project, primary screen (AID 1075); conditions: NRG1 binding, 635 nm fluorescence, higher = more signal;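 note: score combines 667 nm spot fluorescence with signal to noise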
# [7] = test system: Neuregulin-1 EGF-like domain; assay: small molecules binding NRG1 EGF domain – biochemical, small-molecule microarray, 635 nm fluorescence, primary screen (AID 1081); conditions: higher = more signal;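 note: binding of the protein to compounds printed on small-molecule microarray slides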
# [8] = FRG1 expression reporter modulators in myotubes – cell-based, C2C12 myotubes, firefly/Renilla luciferase, luminescence, FRG1 inhibition for FSHD, primary screen (AID 1084); conditions: FRG1 promoter luciferase, higher = more signal, called active from +8 up or from −8 down
# [9] = small molecules captured by biotinylated probe aFST – biochemical, small-molecule microarray, fluorescence 635/667, stem cell growth factor project, primary screen (AID 1086); conditions: higher = more signal;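 note: score merges 667 nm fluorescence with signal-to-noise of each printed compound spot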
# [10] = binders of probe aHhip on microarray, primary screen, stem cell growth factor project, biochemical, small-molecule microarray, fluorescence 635/667 (AID 1087); conditions: higher = more signal;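 note: score merges spot fluorescence at 667nm with spot signal to noise ratio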
# [11] = test system: PRMT1 (protein arginine N-methyltransferase 1); assay: small molecules binding arginine methyltransferase PRMT1 – biochemical, small-molecule microarray, 635 nm fluorescence, primary screen (AID 1088); conditions: higher = more signal;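 note: binding of Prmt1 protein to compounds spotted on small-molecule microarray slides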
# [12] = growth effects on S. cerevisiae YJM789 – YJM789 clinical isolate, OD600, 24 h, basal, primary screen (AID 1089); conditions: higher = more signal, called active from +8 up or from −8 down;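 note: growth of clinical yeast isolate S. cerevisiae YJM 789 seeded 1000 cells per well; test concentration not given here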
# [13] = S. pombe growth modifiers, basal conditions – strain 972, OD600, 24 h, no modulator, primary screen (AID 1090);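 note: basal condition with compound alone and no growth modifier present; test concentration not given here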; conditions: S. pombe 972 growth, higher = more signal, called active from +8 up or from −8 down
# [14] = budding yeast growth modifiers under rapamycin – strain BY4716, OD600, 96 h, primary screen (AID 1091); note: test concentration not given here; conditions: S. cerevisiae BY4716 + rapamycin, higher = more signal, called active from +8 up or from −8 down
# [15] = molecular target: Torsin-1A-interacting protein 2 (Homo sapiens) (UniProt Q8NFQ8); assay: small molecules binding lysate-expressed LULL1 – cell lysate, human LULL1 lysate, 635/667 nm fluorescence, primary screen (AID 1092); conditions: small-molecule microarray, hLULL1 lysate binding, 635 nm fluorescence; higher = more signal;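 note: probe is lysate of COS7 cells overexpressing human LULL1; score merges per-feature 667 nm fluorescence with signal-to-noise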
# [16] = optical density change of DRC41 E. coli – strain DRC41, OD650, 24 h, E. coli filamentation project, primary screen (AID 1093);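 note: MC1000 strain lacking acrAB efflux and sulA so SOS filamentation is blocked; test concentration not given here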; conditions: E. coli DRC41 growth, higher = more signal, called active from +8 up or from −8 down
# [17] = probe aLefty2 binding to arrayed compounds – biochemical, biotinylated probe, 635/667 nm fluorescence, primary screen (AID 1094); conditions: small-molecule microarray, higher = more signal;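 note: score merges spot fluorescence near 667 nm with spot signal-to-noise ratio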
# [18] = test system: Noggin (protein binding on small-molecule microarray); assay: small molecules binding Noggin protein – biochemical, 635/667 nm fluorescence, primary screen (AID 1095); conditions: 635 nm fluorescence, higher = more signal;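 note: score merges 667 nm feature fluorescence with signal to noise over triplicate slides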
# [19] = molecular target: Neurogenic locus notch homolog protein 3 (Homo sapiens) (UniProt Q9UM47); assay: small molecules binding NOTCH3 protein – biochemical, 635/667 nm fluorescence, primary screen (AID 1096); conditions: small-molecule microarray, 635 nm fluorescence, higher = more signal
# [20] = probe aEGFR binding to arrayed compounds – biochemical, biotinylated probe, 635/667 nm fluorescence, primary screen (AID 1097); conditions: small-molecule microarray, higher = more signal;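 note: probe is a biotinylated anti-EGFR antibody binding compounds printed on slides; score combines fluorescence near 667 nm and signal to noise of each spot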
# Chain of Pro-neuregulin-1, membrane-bound isoform (Homo sapiens) (Q02297 whole entry, looked up, the tested form may be a part, canonical isoform): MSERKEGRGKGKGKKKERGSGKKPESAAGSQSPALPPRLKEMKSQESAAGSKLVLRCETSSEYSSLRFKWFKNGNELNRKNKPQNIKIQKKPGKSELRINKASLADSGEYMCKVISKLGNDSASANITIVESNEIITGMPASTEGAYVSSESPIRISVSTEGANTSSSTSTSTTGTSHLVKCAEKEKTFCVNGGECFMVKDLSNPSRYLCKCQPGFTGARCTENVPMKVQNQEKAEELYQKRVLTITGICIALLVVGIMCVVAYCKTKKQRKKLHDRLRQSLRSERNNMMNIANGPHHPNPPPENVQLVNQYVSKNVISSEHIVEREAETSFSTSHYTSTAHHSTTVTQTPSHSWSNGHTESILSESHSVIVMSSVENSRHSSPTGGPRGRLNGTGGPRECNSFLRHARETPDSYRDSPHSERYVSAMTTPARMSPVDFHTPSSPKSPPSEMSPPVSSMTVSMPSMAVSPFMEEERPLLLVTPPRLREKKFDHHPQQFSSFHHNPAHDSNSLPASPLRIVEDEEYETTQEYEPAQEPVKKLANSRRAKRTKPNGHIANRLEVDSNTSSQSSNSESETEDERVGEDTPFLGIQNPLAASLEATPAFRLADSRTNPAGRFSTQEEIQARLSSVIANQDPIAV
# Chain of Torsin-1A-interacting protein 2 (Homo sapiens) (Q8NFQ8 whole entry, looked up): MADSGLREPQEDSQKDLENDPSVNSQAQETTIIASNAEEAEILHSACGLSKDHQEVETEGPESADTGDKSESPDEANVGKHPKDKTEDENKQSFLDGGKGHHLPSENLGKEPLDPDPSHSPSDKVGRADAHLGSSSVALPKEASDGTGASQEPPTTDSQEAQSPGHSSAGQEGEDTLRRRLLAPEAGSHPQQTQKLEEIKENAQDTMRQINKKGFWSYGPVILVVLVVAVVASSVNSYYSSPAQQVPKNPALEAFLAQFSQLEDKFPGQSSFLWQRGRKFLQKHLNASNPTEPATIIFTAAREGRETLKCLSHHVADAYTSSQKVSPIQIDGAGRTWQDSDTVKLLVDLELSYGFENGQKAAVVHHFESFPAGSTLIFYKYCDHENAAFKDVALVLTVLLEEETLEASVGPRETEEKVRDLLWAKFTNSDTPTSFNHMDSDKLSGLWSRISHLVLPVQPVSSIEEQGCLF
# Chain of Neurogenic locus notch homolog protein 2 (Homo sapiens) (Q04721 whole entry, looked up, canonical isoform): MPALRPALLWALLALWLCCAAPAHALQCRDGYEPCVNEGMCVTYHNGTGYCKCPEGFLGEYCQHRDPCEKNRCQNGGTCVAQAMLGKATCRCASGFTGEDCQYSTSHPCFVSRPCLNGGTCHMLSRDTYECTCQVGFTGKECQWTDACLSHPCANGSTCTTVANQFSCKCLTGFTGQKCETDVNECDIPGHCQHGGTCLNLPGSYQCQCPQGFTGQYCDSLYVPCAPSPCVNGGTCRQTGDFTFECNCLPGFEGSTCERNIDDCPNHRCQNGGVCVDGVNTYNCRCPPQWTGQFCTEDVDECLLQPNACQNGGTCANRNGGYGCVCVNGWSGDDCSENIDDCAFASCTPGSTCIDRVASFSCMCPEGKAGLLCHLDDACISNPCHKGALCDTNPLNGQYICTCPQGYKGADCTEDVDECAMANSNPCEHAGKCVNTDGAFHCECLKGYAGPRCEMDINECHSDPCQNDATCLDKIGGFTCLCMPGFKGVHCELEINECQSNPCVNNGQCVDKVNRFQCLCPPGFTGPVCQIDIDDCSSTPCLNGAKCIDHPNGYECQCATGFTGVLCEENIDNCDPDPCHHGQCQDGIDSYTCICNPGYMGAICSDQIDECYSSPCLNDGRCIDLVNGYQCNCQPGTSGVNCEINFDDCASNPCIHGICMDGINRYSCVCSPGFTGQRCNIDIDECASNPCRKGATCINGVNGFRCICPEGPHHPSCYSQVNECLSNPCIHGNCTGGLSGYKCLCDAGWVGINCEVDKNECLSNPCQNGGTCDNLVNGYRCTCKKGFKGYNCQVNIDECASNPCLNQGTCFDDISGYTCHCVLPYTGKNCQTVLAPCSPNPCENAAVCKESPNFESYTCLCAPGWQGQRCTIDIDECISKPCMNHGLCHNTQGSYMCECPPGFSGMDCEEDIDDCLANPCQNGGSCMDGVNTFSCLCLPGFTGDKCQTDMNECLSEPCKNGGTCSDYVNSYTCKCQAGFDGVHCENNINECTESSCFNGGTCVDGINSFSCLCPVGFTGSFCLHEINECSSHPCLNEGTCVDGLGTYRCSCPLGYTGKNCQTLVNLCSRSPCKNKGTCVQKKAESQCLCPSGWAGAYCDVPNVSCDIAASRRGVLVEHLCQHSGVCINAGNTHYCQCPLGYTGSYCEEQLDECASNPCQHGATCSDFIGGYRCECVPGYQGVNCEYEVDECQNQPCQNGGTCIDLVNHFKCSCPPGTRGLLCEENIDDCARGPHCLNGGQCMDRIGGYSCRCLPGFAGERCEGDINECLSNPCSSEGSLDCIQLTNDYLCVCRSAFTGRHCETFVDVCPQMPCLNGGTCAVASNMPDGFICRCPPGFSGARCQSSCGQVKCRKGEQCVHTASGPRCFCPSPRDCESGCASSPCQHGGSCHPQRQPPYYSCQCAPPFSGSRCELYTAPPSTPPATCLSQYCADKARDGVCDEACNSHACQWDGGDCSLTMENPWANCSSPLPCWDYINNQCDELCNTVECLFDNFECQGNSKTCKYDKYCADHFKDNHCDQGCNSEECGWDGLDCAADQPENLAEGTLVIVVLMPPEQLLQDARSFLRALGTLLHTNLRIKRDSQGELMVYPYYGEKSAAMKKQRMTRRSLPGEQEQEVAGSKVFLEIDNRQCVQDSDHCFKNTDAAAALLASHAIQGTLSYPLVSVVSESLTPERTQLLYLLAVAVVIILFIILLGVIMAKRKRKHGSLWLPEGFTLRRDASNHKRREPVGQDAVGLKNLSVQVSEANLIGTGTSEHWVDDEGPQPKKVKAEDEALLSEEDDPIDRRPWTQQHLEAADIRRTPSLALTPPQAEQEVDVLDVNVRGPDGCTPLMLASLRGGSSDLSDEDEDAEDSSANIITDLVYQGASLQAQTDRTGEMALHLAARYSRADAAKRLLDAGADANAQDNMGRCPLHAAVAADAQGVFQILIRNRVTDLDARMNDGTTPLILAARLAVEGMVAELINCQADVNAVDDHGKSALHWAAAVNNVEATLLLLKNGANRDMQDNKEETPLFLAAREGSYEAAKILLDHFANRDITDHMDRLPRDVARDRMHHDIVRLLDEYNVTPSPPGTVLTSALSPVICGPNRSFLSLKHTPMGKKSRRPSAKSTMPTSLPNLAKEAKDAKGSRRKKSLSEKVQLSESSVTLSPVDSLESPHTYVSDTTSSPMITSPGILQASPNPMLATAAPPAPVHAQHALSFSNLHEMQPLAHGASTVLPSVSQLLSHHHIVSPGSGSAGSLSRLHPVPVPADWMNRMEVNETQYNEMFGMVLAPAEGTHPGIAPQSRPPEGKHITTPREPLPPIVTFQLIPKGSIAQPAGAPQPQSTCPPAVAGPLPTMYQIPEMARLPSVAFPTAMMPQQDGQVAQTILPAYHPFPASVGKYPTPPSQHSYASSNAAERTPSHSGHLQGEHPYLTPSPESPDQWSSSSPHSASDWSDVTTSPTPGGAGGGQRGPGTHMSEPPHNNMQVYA
SMILES,composite z-score [1],composite z-score [2],composite z-score [3],composite z-score [4],composite z-score [5],composite z-score [6],composite z-score [7],z-score [8],composite z-score [9],composite z-score [10],composite z-score [11],z-score [12],z-score [13],z-score [14],composite z-score [15],z-score [16],composite z-score [17],composite z-score [18],composite z-score [19],composite z-score [20]
CS(=O)(=O)CCOC(=O)C1=CC(CCCO)=CC(c2cccs2)N(Cc2cc3c(cc2Br)OCO3)C=C1C(=O)OCCS(C)(=O)=O (stereo not given),-0.281,0.24,0.0737,0.517,1.5,1.88,1.31,-1.91 (inactive),0.827,0.463,1.56,0.187 (inactive),-1.16 (inactive),-0.919 (inactive),2.82,0.734 (inactive),-0.0379,0.91,1.06,0.0503
COc1cc(C(O)C2C=CC3C(=O)N(c4ccccc4)C(=O)C3N2Nc2ccc(C#N)cc2)cc(OC)c1OC (stereo not given),0.606,0.226,0.179,1.14,1.67,2.18,1.41,0.209 (inactive),1.77,0.295,1.54,-0.531 (inactive),0.849 (inactive),1.75 (inactive),3.84,-1.27 (inactive),0.368,-0.0742,1.03,0.273
CCCN1C(=O)[C@@]2(CCC(=O)OC(C)(C)C)N=C(c3ccc(OCCCO)cc3)O[C@H]2c2ccccc21,-0.0952,0.108,-0.0243,0.102,0.312,0.0163,0.959,-1.22 (inactive),0.0225,-0.191,1.56,-1.25 (inactive),-1.19 (inactive),1.51 (inactive),2.64,1.2 (inactive),0.0272,1.82,0.518,-0.0371
COc1ccc([Si](C)(C)[C@H]2[C@H](CC(=O)N(CCO)Cc3ccccc3)O[C@@]3(C(=O)N(Cc4cccc(N5CCC5=O)c4)c4ccccc43)[C@@H]2C)cc1,0.0204,0.906,-0.131,0.55,0.629,1.18,1.07,-1.55 (inactive),-0.194,-0.13,1.39,-0.763 (inactive),-0.509 (inactive),1.16 (inactive),1.64,2.57 (inactive),-0.0188,0.847,0.976,-0.0334
CCN(CC)c1ccc(N2CC=CC34O[C@@H]5C=CCCOC(=O)C5[C@H]3C(=O)N(CCCCCO)[C@@H]4C2=O)cc1 (stereo not given in full),0.373,2.13,-0.116,-0.851,-0.788,1.78,1.01,-0.736 (inactive),0.37,-0.226,-0.203,-0.847 (inactive),-1.3 (inactive),-0.818 (inactive),0.965,2.85 (inactive),-0.126,-0.514,-0.272,-0.168
CCCCC(CC)C(O)C1C=CC2C(=O)N(c3ccccc3)C(=O)C2N1Nc1ccccc1 (stereo not given),0.0807,0.34,0.0472,0.698,1.46,0.796,1.06,-0.274 (inactive),1.1,-0.0618,0.527,0.549 (inactive),0.645 (inactive),0.804 (inactive),2.94,-1.54 (inactive),0.0319,-0.0087,1.11,0.0276
CC(C)N1C(=O)[C@@]2(c3ccc([N+](=O)[O-])cc3)CC(=O)N(CC34CC5CC(CC(C5)C3)C4)[C@@H]2c2ccc(CO)cc21,-0.448,-1.26,-0.188,-0.373,-1.16,-0.34,-0.867,0.63 (inactive),-0.39,-0.164,0.788,0.759 (inactive),0.652 (inactive),-0.975 (inactive),-0.0313,-0.0342 (inactive),-0.253,-0.337,0.272,-0.162
Cc1ccccc1C(O)C1C=CC2C(=O)N(C)C(=O)C2N1Nc1ccccc1 (stereo not given),0.413,0.526,-0.0035,0.0865,1.22,2.05,1.14,0.772 (inactive),0.842,-0.0994,1.25,-0.145 (inactive),-0.885 (inactive),-0.0194 (inactive),2.98,-1.43 (inactive),0.149,-0.657,0.993,-0.0634
CCC(CC)C(O)C1C=CC2C(=O)N(c3ccccc3)C(=O)C2N1Nc1ccc(C#N)cc1 (stereo not given),1.07,0.693,0.326,0.884,1.64,1.77,1.29,-1.02 (inactive),1.22,-0.271,1.55,-0.295 (inactive),0.621 (inactive),1.28 (inactive),3.2,-0.279 (inactive),0.615,-0.136,1.04,0.334
CN(C)CCCCNC(=O)[C@H]1C[C@H]2C(=O)N[C@@H](Cc3ccccc3)C(=O)N2[C@H]1c1ccc(O)cc1,-0.289,0.703,-0.0805,0.934,1.37,1.65,1.22,1.85 (inactive),0.748,0.107,1.54,-0.368 (inactive),0.523 (inactive),-1.4 (inactive),0.248,1.12 (inactive),0.0274,1.66,1.11,0.116
CC(C)N1C(=O)C[C@@](C(=O)NCc2ccccc2)(c2ccc([N+](=O)[O-])cc2)[C@H]1c1ccc(CO)cc1,0.539,1.22,-0.138,-0.136,0.0796,-0.524,1.25,0.167 (inactive),-0.699,-0.201,1.01,0.296 (inactive),-0.203 (inactive),-0.881 (inactive),3.48,0.796 (inactive),0.16,-0.112,0.199,-0.167
N[C@@H](Cc1ccccc1)Cn1cc(-c2ccccc2)nn1,0.407,0.556,-0.0613,-0.161,0.0615,0.429,0.198,0.874 (inactive),0.746,-0.186,0.043,-0.814 (inactive),-2.18 (inactive),0.371 (inactive),0.196,-3 (inactive),0.323,-0.0062,-0.0488,-0.0549
CC(C)N1C(=O)c2ccccc2[C@@H](C(=O)NCCCN(C)C)[C@@H]1c1ccc(CO)cc1,0.878,-0.194,-0.0502,-0.086,0.102,1.78,1.11,0.0159 (inactive),0.908,0.0066,-0.468,-0.545 (inactive),-0.672 (inactive),-0.181 (inactive),1.3,-1.04 (inactive),0.196,-0.879,-0.807,-0.0435
C=CC(=C)C1=CCO[C@@H]1[C@H]1CCCN1S(=O)(=O)c1ccccc1[N+](=O)[O-],-0.552,0.162,-0.0716,0.138,1.07,0.832,1.01,-0.788 (inactive),0.358,-0.271,0.921,-0.358 (inactive),0.131 (inactive),-0.184 (inactive),0.86,0.301 (inactive),-0.0416,0.35,1.11,-0.115
Cc1ccc(F)cc1S(=O)(=O)N[C@@H]1CCN(Cc2ccc(-c3ccccc3)cc2)C1,0.111,0.504,-0.0894,1.04,0.332,0.0558,1.07,-1.72 (inactive),0.204,0.107,0.126,-26.5 (active),-21.3 (active),-4.06 (inactive),0.12,-19.9 (active),0.144,0.713,0.481,-0.0565
CC(C)C[C@@H]1NC(=O)[C@H]2C[C@@H](C(=O)NCCCCCNC(=O)CS)[C@@H](c3cccc(OCCO)c3)N2C1=O,-0.197,0.235,-0.0474,0.387,1.25,1.03,1.31,0.209 (inactive),0.707,-0.173,1.53,-0.454 (inactive),-0.267 (inactive),0.0073 (inactive),3.06,-0.187 (inactive),0.106,1.98,1.07,0.111
O=C1OCCC=C[C@H]2OC34C=CCN(Cc5ccccc5)C(=O)[C@H]3N(CCCCCCO)C(=O)[C@@H]4C12 (stereo not given in full),0.359,-1.01,-0.196,-0.384,-0.91,1.88,0.92,-0.386 (inactive),-0.26,-0.621,0.831,0.104 (inactive),-0.0853 (inactive),-0.0696 (inactive),3.21,0.801 (inactive),-0.42,-0.485,0.127,-0.309
COCCOC(=O)N1C(=O)[C@@]2(c3cc(C#CCC(C(=O)OC)C(=O)OC)ccc31)[C@H](c1ccccc1OCCO)N1[C@H](c3ccccc3)[C@H](c3ccccc3)OC(=O)[C@H]1[C@@H]2C(N)=O,-0.0037,0.532,0.0495,1.17,0.923,1.42,1.21,-0.885 (inactive),0.0716,0.107,1.17,1.47 (inactive),0.951 (inactive),4.79 (inactive),2.74,1.12 (inactive),0.0074,0.726,1.1,-0.0346
COc1ccc(C(=O)Nc2cccc(CN3C(=O)[C@@]4(O[C@@H](CCn5cc(CCO)nn5)[C@H]([Si](C)(C)c5ccc(OC)cc5)[C@H]4C)c4ccccc43)c2)cc1,-0.115,0.485,-0.0381,0.205,1.12,1.08,1.11,-3.09 (inactive),0.407,-0.0994,1.55,1.65 (inactive),-14 (active),0.984 (inactive),2.06,-1.02 (inactive),0.0361,1.2,1.11,0.0511

# Source: PubChem BioAssay
